# In PubChem BioAssay (NCI):
# This is part of a sample that, as a whole, favours compounds with a hit. Of some 83,000 tested, about 20% had one in any assay.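 Each cell line was grown in a 96-well plate and treated with one concentration of compound for 48 hours. Values below 10 were considered active.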 Unmarked numbers belong to inactive results. Calls of active or inactive are those of the source.
# System: UO-31 renal
# Assay: NCI-60 one-dose screen, 48 h (100 = growth as untreated, 0 = no growth, -100 = all killed)
# Details: 10 µM unless noted
row,SMILES,growth
1,CCCCCN1C=C/C(=C\C(=O)N(C)c2ccc(Oc3ccccc3)cc2)c2ccccc21,85.3%
2,O=C1Nc2cc(-c3ccc(NC(=O)C4CC4)cc3)ccc2/C1=C/c1ccc[nH]1,80.2%
3,COc1cc2nc(-c3ccc(Cl)cc3)cc(OCCCN3CCCC3)c2cc1OC,42.3%
4,CCCOC(=O)N[C@H]1CCc2c(Cl)c(OC)c(OC)c(OC)c2-c2ccc(SC)c(=O)cc21,23.1%
5,CCCCCCOc1ccc(/C=N/Nc2cc(C)nc3ccc(Cl)cc23)cc1,-89.8% (active)
6,Nc1c(C(=O)Nc2cccc3cnccc23)sc2nc3c(cc12)CN(Cc1ccccc1)CC3,75.5%
7,CCCCOc1ccc(/C(C)=N/Nc2cc(C)nc3ccc(Br)cc23)cc1,67.7%
8,Cc1cnc(C(=O)Nc2nc3ccc(S(=O)(=O)Nc4ccc(C(C)(C)C)cc4)cc3[nH]2)cn1,40.4%
9,CCN1CCN(CCNc2nccc(-c3c(-c4cccc(OC)c4)nc4occn34)n2)S1(=O)=O,91.9%
10,CCCCOc1ccc(/C=N/Nc2cc(C)nc3ccc(Br)cc23)cc1,-71.1% (active)
11,O=c1[nH]nc(-c2ccccc2)c2sc3ncc(-c4ccc(Br)cc4)n3c12,73.3%
12,O=C(Nc1ccc(NC(=O)c2cc(=O)[nH]c3ccccc23)cc1)Nc1cccc(Cl)c1,65.3%
13,N#Cc1cc(-c2nc3ccccc3s2)c(=O)n(NS(=O)(=O)c2ccccc2)c1N,72.7%
14,Oc1ccc(C(c2ccc(O)cc2)c2ccc(Br)cn2)cc1,53%
15,CCOC(=O)[C@@H]1CCCN(S(=O)(=O)c2ccc(S(=O)(=O)N(CC)CC)c(F)c2)C1,69%
16,N#Cc1cccc(-c2ccc3c(c2)NC(=O)/C3=C\c2ccc[nH]2)c1,65.6%
17,O=[N+]([O-])c1cc(Br)c2cccc3c2c1CC3,90.8%
18,NS(=O)(=O)c1ccc(Cn2c(SCC(=O)N/N=C/c3ccccc3O)nc3ccccc3c2=O)cc1,61%
19,CCNC(=O)Oc1ccc(/C(=C(\C)c2ccccc2)c2ccc(OCCN(CC)CC)cc2)cc1,61.6%

row,SMILES,growth
1,COc1ccc(C(=O)/C=C/c2cc3ccccc3n3nnnc23)cc1,90.8%
2,O=C(N/N=C/c1ccc(Oc2ccccc2)cc1)c1cnn2c1NC(c1ccccc1)C2 (stereo not drawn),60.7%
3,NC1=NN=C(N)C1=Cc1cc2ccccc2n2nnnc12,77.1%
4,CCSCC1CC(O)(c2ccccc2)CC(c2ccc(F)cc2)O1 (stereo not drawn),28.6%
5,Cc1cccc(NC(=O)Nc2ccc(-n3cnc4cc(-c5ccc(O)cc5)ccc43)cc2)c1,27.2%
6,COc1ccc(/C=C(\C#N)n2nc3cccc(F)c3n2)cc1,89.6%
7,Nc1n[nH]c2cccc(C#Cc3cccc(C(=O)Nc4cccc(C(F)(F)F)c4)c3)c12,37.2%
8,O=C(Nc1ccccc1C(=O)N/N=C(\c1ccccc1)c1ccccn1)c1ccc(F)cc1,1.98% (active)
9,C=C1C(=O)O[C@H]2[C@H]1CC/C(C(=O)NCCCCCNC(=O)/C1=C/CC[C@@]3(C)O[C@H]3[C@H]3OC(=O)C(=C)[C@@H]3CC1)=C\CC[C@@]1(C)O[C@@H]21,92.6%
10,N#Cc1c(NCc2ccccc2I)sc2c1CCCCC2,79.7%
11,C=C1C(=O)O[C@H]2[C@H]1CC/C(COC(=O)NCC(C)c1ccc(CC(C)C)cc1)=C\CC[C@@]1(C)O[C@@H]21 (stereo partly drawn),-100% (active)
12,Cc1cc(C(=O)/C=C/c2ccc[nH]2)ccc1-n1ccc(C(F)(F)F)n1,-92.1% (active)
13,C=C1C(=O)O[C@H]2[C@H]1CC/C(CNC(=O)/C=C/c1cccc(OC)c1)=C\CC[C@@]1(C)O[C@@H]21,-94.6% (active)
14,COc1cc(/C=N/NC(=O)c2cnn3c2NC(c2ccccc2)C3)ccc1Oc1ccccc1 (stereo not drawn),51.5%
15,COc1cc(C2=C(c3cn(C)c4ccccc34)COC2=O)cc(OC)c1OC,10.4%
16,COc1cc(/C=C\C(=O)O)ccc1OCc1ccccc1,81.4%
17,COc1cc2c(=O)n(CCN)c3c4cc5c(cc4ccc3c2cc1OC)OCO5,-84.8% (active)
18,CCCCCN1C=C/C(=C\C(=O)N(C)c2ccc(OC(F)(F)F)cc2)c2ccccc21,77.4%
19,CN(C)CC(O)c1ccc(/C=C/c2ccc(Cl)cc2)cc1 (stereo not drawn),-67.2% (active)
